The values below come from ChEMBL document CHEMBL4513216, “Probing the Open Global Health Chemical Diversity Library for Multistage-Active Starting Points for Next-Generation Antimalarials” (ACS Infect Dis, 2020).

Hit rate of the full screen: of about 69,000 compounds, about 8,600 (12%) showed an effect of 50% or more. What follows is part of a selection rich in strong results, with near analogues and random picks from the rest.

The subject of this experiment is Plasmodium berghei. The experiment in a line: Screen against P. berghei liver stage (PbLuc), transformed with Luciferase, at 10uM. It counts as functional, HepG2. Conditions: tested at 10 uM.
As to `CC(=O)N1CCN(CCNC(=O)NC(C)Cn2ccnc2)CC1` (centres undefined), the INHIBITION turned out to be 43.5%.
Then `CCCNC(=O)C1(CC2CC(c3ccccc3OC)=NO2)CCOCC1` (centres undefined), with 29.2%; and `Cc1nc(CN(C)C(=O)c2ccc(Cn3cnnn3)cc2)cs1`, with 16.5%; and `CSc1ccc(C(=O)N2CCOCC2c2c(C)n[nH]c2C)o1` (centres undefined), with 57.45%.
Under `COCCN(C)[C@@H]1c2ccccc2C2(CCNCC2)[C@H]1O` stands 15.12%; under `O=C(NCCc1ccccn1)[C@@]12CCO[C@@H]1CCN(c1ncccn1)C2`, 34.6%; under `Cc1cc(C(F)(F)F)cc(N2C[C@@H](CN(C)CCO)[C@@H](CO)C2)n1`, 0.348%.
In the case of `c1cnn(CC2CN(Cc3csc(C4CCCCC4)n3)CCO2)c1` (centres undefined), the INHIBITION is 64.8%.
As for `CC(=O)N1CCN(C(=O)NC(C)Cn2ccnc2)CC1` (centres undefined), the INHIBITION is 24.2%.
Under `CCc1[nH]ncc1C(=O)N1CCCN(Cc2nccn2C(C)C)CC1` stands -33.8%; under `COC(=O)C(NC(=O)C1CCC1)c1cc(F)ccc1F` (centres undefined), -19.9%; under `O=c1ccc2c([nH]1)CCC(NCc1ccc(F)cc1)C2` (centres undefined), 45.1%.
Under `Cc1cc(C)cc(C(=O)NCCCNc2ncccn2)c1` stands 55.4%; under `CC(C)NC(=O)NC[C@H]1OC[C@@H](NCc2cccs2)[C@@H]1O`, -13.4%; under `Cc1ncc(CN2CCOC(c3ccc(-c4cnn(C)c4)cn3)C2)s1` (centres undefined), -6.92%.
Consider `COC(=O)C1CCN(C(=O)c2nnc3ccc(Cl)cc3n2)CC1`, for which the INHIBITION is reported as 52.4%.
Then `O=C(Cc1ccccn1)N1C[C@H]2CC[C@@H](C1)N(Cc1ccccc1)C2=O`, with -4.86%.
Under `O=C(N[C@H]1CCCC[C@@H]1O)c1ccc(-c2nc3ccccc3[nH]2)cc1` stands 14.5%; under `Cc1cc(C)c(CNC(=O)NCC2COc3ccccc3C2)c(=O)[nH]1` (centres undefined), 17.5%; under `CC(C)(C)c1oc(C(N)=O)cc1CN1CCOC(C(F)(F)F)C1` (centres undefined), 22.5%.
Consider `CCCC(NC(=O)c1cncc(C)c1)c1nnn[nH]1` (centres undefined), for which the INHIBITION was 23.5%.
For `NC(=O)CN1CCC(C(=O)NCc2nc(-c3ccc(F)cc3)cs2)CC1`, the INHIBITION stood at 55.2%.
Under `Cc1ccc(C(=O)Nc2nc(C)no2)cc1` stands 23.7%; under `O=C(Cc1ccsc1)N1C[C@@H]2CN(Cc3ccoc3)CCO[C@@H]2C1`, 16.5%; under `Cc1cc(N)nc(SC2CCCN(Cc3ccccc3)C2=O)n1` (centres undefined), 26.8%.
For the compound `c1cncc(CN2CCN3C[C@H](Oc4cncnc4)C[C@H]3C2)c1`, the INHIBITION turned out to be 27.6%.
Under `Cc1noc(-c2ccc(N3CCN(Cc4nccn4C)CC3)nc2)n1` stands 9%; under `CCc1cccc2cc(CNCCOC)c(=O)[nH]c12`, 24.95%.
Under `O=C(NCCNc1cnccn1)N1CCN(Cc2cccnc2)CC1` stands 65.5%; under `CO[C@H]1CN(C(C)C)C[C@@H]1NC(=O)Nc1cccc(SC)c1`, 12.6%.
Under `CSc1ccc(C(CN)N2CCc3sccc3C2)cc1` (centres undefined) stands 66.3%; under `Clc1cc(CN2CCCCC2Cn2cncn2)c2ncccc2c1` (centres undefined), -9.83%; under `CC(NC(=O)NC1CCN(Cc2ccccn2)CC1)c1ccco1` (centres undefined), 36.8%.
For the compound `CC1CN(C(=O)c2ccnc(-n3cncn3)c2)c2ccccc2S1` (centres undefined), the INHIBITION was determined as -40.7%.
Then `CC(C)OCCCNS(=O)(=O)c1ccc2c(c1)NC(=O)C(C)O2` (centres undefined), with -4.87%.
In the case of `CNC(=O)c1ccc(CNC(=O)NCCN(C)C2CCCC2)cc1`, the INHIBITION is -2.53%.
Under `Cc1cccc(C2(CNC(=O)CCNS(C)(=O)=O)CCCC2)c1` stands 67.5%.
Under `Cc1ccc(-c2nc(CN3CCCC(C(=O)N(C)C)C3)cs2)o1` (centres undefined) stands 35.9%.
With `CCc1ncc2c(n1)CN(Cc1cc(C)on1)CC2`, the INHIBITION came out at 35.4%.
Under `CC(C)c1nc(S(=O)(=O)N(C)c2ccc(F)cc2)c[nH]1` stands 54.8%.
For `CC(C)c1nc(CN2CCN(CC(O)c3ccccc3)CC2)no1` (centres undefined), the INHIBITION was 21.5%.
Under `CC(C(=O)Nc1ccnn1C(C)C)N1CCc2nn(C)c(=O)cc2C1` (centres undefined) stands 1.98%.
Under `Cc1cccc(S(=O)(=O)N2C[C@@H]3C[C@H](C(=O)NCC4CC4)[C@H](C2)O3)c1` stands 2.4%; under `CS(=O)(=O)N1CCc2sc(C(=O)NCCc3ccccn3)cc21`, -47.8%; under `COCCN(Cc1ccccc1)C(=O)c1csc(-c2nnc[nH]2)n1`, 24.7%.
Under `CN1CCN(C2CCN(Cc3nc(-c4ccoc4)no3)CC2)C1=O` stands 59.4%.
As for `CCN1C[C@H]2CCN(C(=O)Cc3cccc(OC)c3)CC[C@H]2S1(=O)=O`, the INHIBITION is 52.4%.
Then `CCn1c(C2CCN(C(=O)CCc3cc(Cl)no3)CC2)nn(C)c1=O`, with 0%; and `O=C1NC2(CCN(CCO)CC2)CC1c1ccccc1` (centres undefined), with 21.6%; and `CCOCC1(CNCc2cc(O)c3cc(C)ccc3n2)CC1`, with 35.4%.
In the case of `c1cc(CNCC2CNc3ccnn3C2)cc(N2CCCCC2)n1` (centres undefined), the INHIBITION was 37%.
Under `CC(C)CNC(=O)CNC(=O)c1nc(Cc2c(Cl)cccc2Cl)no1` stands 41%; under `N#Cc1cccnc1N[C@@H]1c2ccccc2C[C@@H]1O`, 22.9%; under `CCS(=O)(=O)N1CCCC2(COCCN(c3ccccn3)C2)C1` (centres undefined), 56.1%.
Under `CNC(=O)C(C)S(=O)(=O)Cc1csc(-c2cccs2)n1` (centres undefined) stands 30.1%; under `O=C(c1ccc(F)c(Cl)c1)N1C[C@H]2CC[C@@H](C1)N(Cc1ccccc1)C2`, 68.5%.
Then `CC(C)(C)c1nccc(N2CCC(OCCN3CCCCC3)C2)n1` (centres undefined), with 66.5%; and `CSCC(=O)N[C@H]1CC[C@H](Nc2nccc(-c3ccncc3)n2)C1`, with 14.2%.
For `COCc1nc(C2CCN(Cc3nccn3C)CC2)no1`, the INHIBITION is -11.7%.
Then `CCc1ccc(NC(=O)c2cnc(N3CCCC3)nc2C)cc1`, with -55.4%; and `Cc1ccc(-c2nc(C(=O)N3CCCC(C(N)=O)C3)cs2)c(C)c1` (centres undefined), with -79.45%.
Take `O=C(c1ccc(F)cc1)N(CCCO)S(=O)(=O)c1cccs1`: the INHIBITION is reported as 67.4%.
Under `Cc1ccc(Cn2nc(C)c3c(C(=O)O)c(Cl)c(C4CC4)nc32)cc1` stands 31.7%; under `NC(=O)NC(=O)CN1CCN(c2nccs2)CC1`, 24%.
Then `CC(=O)N1CCN(C(=O)CN(C)c2ccc(Cl)cn2)CC1`, with 25%.
Under `O=S(=O)(c1ccccc1)N1CCN(CCn2ccnc2)CC1` stands -26.6%; under `Cc1occc1C(=O)N1C[C@@H](C(=O)NCc2ccco2)C[C@H]2OCC[C@H]21`, 32.2%; under `COC[C@H]1CCC[C@]12CN(C(=O)NCc1ccccc1)CCO2`, -1.58%.
Turning to `O=C(C1CCCCC1)N1CCC(c2n[nH]c3nccnc23)CC1`, the INHIBITION was 44.1%.
As for `OC(CNCc1nnc2ccccn12)c1ccc2c(c1)OCCCO2` (centres undefined), the INHIBITION is listed as 17%.
Then `CN(Cc1cccnc1)CC1(O)CCCN(CC(C)(C)C)C1=O` (centres undefined), with 44.7%; and `O=C(c1ccc[nH]1)N1CCc2ccc(S(=O)(=O)N3CCOCC3)cc2C1`, with 6.99%.
For the compound `Nc1ncc(-c2ccc(Cl)cc2)c(C2CCCNC2)n1` (centres undefined), the INHIBITION is 31.6%.
Under `CCOC(=O)NCCC(O)c1ccoc1` (centres undefined) stands 52.1%; under `CC(C)CNC(=O)c1cc(Br)c2c(c1)OCCO2`, 51.8%; under `CC(C)(C)c1cc(NC(=O)CN2CCn3c(nnc3C3CC3)C2)on1`, -3.8%.
Then `Nc1nc2c(c(NCc3nc(-c4ccncc4)n[nH]3)n1)CCCC2`, with -97.2%; and `CC(=O)N1CC(C)CN(Cc2ccon2)c2ccccc21` (centres undefined), with 18%; and `CC1c2ncc(Cn3cncn3)n2CCN1C(=O)c1cscn1` (centres undefined), with -6.3%.
For `CN(Cc1nnnn1C1CC1)CC1COc2ccccc2O1` (centres undefined), the INHIBITION is 17.5%.
Then `O=C(c1cccnc1)N1Cc2nccn2CC(COc2cccnc2)C1` (centres undefined), with 9.51%; and `Cc1nc(NCC2CC2)nc2c1COCC21CCNC1` (centres undefined), with 38.1%.
Under `Cc1ccc(-c2noc([C@@H]3Cc4nc[nH]c4CN3)n2)cc1` stands 36.2%.
Under `N[C@H]1CN(C(=O)CCC(F)(F)F)C[C@@H]1c1ccccc1` stands 36.5%.
In the case of `c1ccc2c(c1)COC1(CCCCC1)N2`, the INHIBITION came out at -30%.
Under `Cc1nccn1CCC1CCNCC1` stands 39.6%; under `Cc1cc2ccncc2n1CC1(O)CCN(C(=O)c2ccccn2)CC1`, 18.3%; under `COc1ccc(CNc2c(N3CCN(C)CC3)c(=O)c2=O)cc1`, 31.8%.
Under `O=C(c1ccco1)N1CCC2(CCCN(c3ncccn3)C2)C1` (centres undefined) stands 77.4%; under `CNC(=O)Cn1ccc2ccc(NC(=O)C(C)CSC)cc21` (centres undefined), 29.6%.
Under `CC(C)CC(=O)NS(=O)(=O)c1ccc2c(c1)OCCCO2` stands -7.81%.
For `O=c1c2c[nH]c(N3CCCC3)nc-2cn1C1CCS(=O)(=O)C1` (centres undefined), the INHIBITION is 42.1%.
Under `CC(=O)c1ccc(N2CCC3(CC2)CC(=O)N(C)C3)nc1` stands 34.1%.
Under `CCS(=O)(=O)N1CC[C@H]2[C@H]1CC(=O)N2Cc1csc(C)n1` stands -10.3%.
Then `COc1cc(NCc2ccccc2-n2cncn2)nc(N)n1`, with -2.43%.
Take `O=C(COc1ccccc1)NCCNC(=O)c1scnc1Cl`: the INHIBITION is listed as 23.5%.
Then `COCc1cc(CNC(=O)c2cc(NC(C)=O)ccc2Cl)n[nH]1`, with 40.6%.
Under `CNc1nc(CNC(=O)Nc2ccccc2C(F)(F)F)cs1` stands 19.4%; under `Cc1ccc(-c2ccc(CC3NCCN(C)C3=O)cc2)cc1` (centres undefined), 29.2%.
As to `Cn1ccc(CN2CCC(CC(=O)NC3CCCC3)CC2)cc1=O`, the INHIBITION is given as 27.2%.
Then `CC(C)N1CCCn2c(nc(CNC(=O)c3nccn3C)cc2=O)C1`, with 71.6%.
Take `Cn1nnnc1SC1CCCN(c2cccc(F)c2)C1=O` (centres undefined): the INHIBITION came out at -12.4%.
Then `Cc1ccccc1OCC1CCCN(c2cc(N)nc(N)n2)C1` (centres undefined), with 73.8%; and `CC1c2ncc(Cn3cncn3)n2CCN1C1CCOCC1` (centres undefined), with 2.01%.
